# Screening data deposited in PubChem by National Center for Advancing Translational Sciences (NCATS).
# Abeta rescue – A-beta toxicity reversal in yeast | yeast expressing A-beta42, growth rescue, OD600, 48 h; response scale: 0% DMSO, 100% iron-clioquinol control | Potency, µM (top dose mostly 46.1 µM), hits mostly activators | 0.063% of 410,000 active | AID 1347071; also: nearly all actives have a fitted effect of over 55% in size
#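 Growth rescue measured by 600 nm absorbance after 48 h yeast culture at 30 C with compound. Values normalized between DMSO and an equimolar ferric chloride plus clioquinol control.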
# Mm-Cpn inhibitor – inhibitors of Methanococcus maripaludis chaperonin TRiC (MmCpn); purified Mm-Cpn ATPase, ADP Transcreener TR-FRET; Potency, µM (doses to about 76.9 µM), for the others: top-dose activity, negative = inhibition, hits mostly inhibitors; 0.031% of 330,000 active; AID 504842; also: % is scaled to controls: 0 for no effect and ±100 for the full control effect; nearly all actives have a fitted effect of over 80% in size
#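 25 nM Mm-CPN + cpd, 10 min 37°C; + 10 uM ATP, 30 min 37°C; buffer 30 mM Tris pH 7.4, 100 mM KCl, 5 mM MgCl2, 1 mM DTT; Transcreener ADP HTRF detection 30 min RT.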
# TDP43 rescue – rescues yeast growth from TDP-43 toxicity; Potency, µM (series often up to 46.1 µM), for inactives: at the highest dose growth rescue (activation), hits mostly activators; TDP-43 expressing yeast growth rescue, BacTiter-Glo, 24 h; 1.8% of 410,000 active; also: % of control where 0% means no effect; nearly all actives have a fitted effect of over 50% in size
#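 Luminescence from BacTiter-Glo reports growth of TDP-43-expressing yeast after 24 hr at 30 deg C with compound. Cells were raffinose-pregrown to mid-log, then seeded in galactose medium at OD600=0.02.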
# FUS suppressor – FUS proteinopathy suppression in yeast; S. cerevisiae FUS-expressing, growth rescue, OD600, 24 h; Potency, µM (highest dose often 76.6 µM), usual class: activators; 0.24% of 390,000 active; AID 1347120;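 also: plate controls were DMSO vehicle for no effect and reference control for full effect; nearly all actives have a fitted effect of over 55% in size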
#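 S. cerevisiae expressing FUS from galactose induction served as the toxicity model. Growth after 24hr at 30C, read as absorbance at 600 nm, indicates suppression of toxicity; compounds dosed at several concentrations.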
# ClpP mod – qHTS Assay for Activators of ClpP; purified B. subtilis ClpP, FRET peptide cleavage, 20 min; Potency, µM (series often up to 57.5 µM), without a hit: at the highest dose activity change, negative = active; 1.9% of 340,000 active; active = well fitted falling curve with a large enough effect; inconclusive = small, poorly fitted or top-dose-only effect; inactive = no such curve, though single readings can be large or run the other way; also: the source files actives as falling curves though it sought activators and does not explain the sign; nearly all actives have a fitted effect of over 65% in size
# Target sequence (P80244 whole entry, looked up): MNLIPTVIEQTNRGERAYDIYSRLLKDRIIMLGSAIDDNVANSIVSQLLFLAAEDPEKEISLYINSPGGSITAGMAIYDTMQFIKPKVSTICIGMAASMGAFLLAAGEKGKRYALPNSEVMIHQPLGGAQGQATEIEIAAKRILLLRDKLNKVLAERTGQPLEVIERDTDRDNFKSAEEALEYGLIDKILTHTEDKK
#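 FRET quenching reversal measured ClpP activation: 10 microg/mL B. subtilis ClpP at pH 8 with the FRET-FV decapeptide, read at 430 nm after 320 nm excitation. The 20-min minus 0-min signal was scaled between DMSO/no-enzyme wells and ADEP (5.8 microM final).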
# aSyn rescue – rescues yeast growth from alpha-synuclein toxicity; Yeast expressing alpha-synuclein, growth rescue, BacTiter-Glo, 24 h; Potency, µM (top dose mostly 46.1 µM), for inactives: at the top dose growth rescue (activation), actives largely listed as activators; 0.14% of 370,000 active; AID 652106; also: % of control where 0% means no effect; nearly all actives have a fitted effect of over 65% in size
#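 Rescue of yeast growth: cells expressing toxic alpha-synuclein, induced in galactose at OD600 0.02, incubated with compound 24 h at 30 C. ATP luminescence quantified growth; inhibitors of toxicity appear as activators.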
# Starred values were filed as active, the others as inactive; i = inactive; ? = inconclusive; nt = not tested or not shown. Only some compounds are listed: those with a hit (about 3.6% of all), similar ones and a draw of the others. Unless noted, calls follow the shape of the dose curve; as a rule, active = well fitted curve in the direction sought with a large enough effect; inconclusive = small, poorly fitted or top-dose-only effect, or another doubt; inactive = no such curve, though single readings can be large; an effect the other way counts as inactive or inconclusive. Potency is read from the fitted curve at half-maximal effect.
SMILES,Abeta rescue,Mm-Cpn inhibitor,TDP43 rescue,FUS suppressor,ClpP mod,aSyn rescue
Nc1cc(N)cc(N)c1,nt,nt,nt,nt,-6%,nt
Cc1ccc2nc(-c3ccc(SCC(=O)Nc4nnc(C)s4)nc3)[nH]c2c1,i,-1%,0%,i,-1%,-2%
Fc1ccc(Sc2cc(Cl)c(-c3ccccc3)nn2)cc1,i,-3%,16µM*,i,28µM*,-1%
Cc1ccccc1C(=O)Nc1cccc(C(=O)OCc2cc(=O)n3ccsc3n2)c1,i,nt,3%,i,-10%,nt
CC(CNC(=O)CCn1c(=O)c2cccn2c2ccc(F)cc21)c1ccccc1 (stereo not given),i,-8%,18%,i,?,4%
CC(=O)Nc1ccc(/C=C/c2ccnc3ccccc23)cc1[N+](=O)[O-],nt,nt,nt,nt,-1%,0%
CCOC(=O)C1=CCN(S(=O)(=O)c2ccccc2F)C1c1ccc(Cl)cc1 (stereo not given),i,nt,16µM*,i,-1%,13%
COc1ccc(C(C(=O)NC2CCCC2)n2c(Cc3cc(F)cc(F)c3)nc3ccccc32)cc1 (stereo not given),i,nt,?,i,-1%,2%
Cc1cccc(N2CCN(C(=O)c3noc4c3CCCCC4)CC2)c1C,i,nt,16µM*,i,1%,nt
O=C(/C(=N/N=C/c1ccc(O)c(O)c1O)c1ccccc1)c1ccccc1,i,1%,-92%,nt,-1%,16µM*
COCCCN1C2=C(C(=O)CC(C)(C)C2)C(c2ccc(OC)c(OC)c2)C2=C1CC(C)(C)CC2=O,i,0%,11%,i,-5%,1%
COc1ccc(-c2cn3c(n2)sc2cc(C(=O)Nc4ccc(F)cc4Cl)ccc23)cc1,i,nt,-4%,i,-18%,nt
Cc1cc(C)n(-c2ccc(C(=O)OCc3nnc(-c4ccccc4)o3)cc2)n1,i,0%,27%,i,35µM*,4%
CCOC(=O)c1c(S(=O)(=O)N2CCCC(C(=O)Nc3ccc(OCC)cc3)C2)c(C)n(C)c1C (stereo not given),i,nt,16%,i,-2%,nt
CCc1ccc(NC(=O)CSC2=Nc3ccccc3C3=NC(CC(=O)NCc4cccs4)C(=O)N23)cc1 (stereo not given),i,nt,8%,i,8%,nt
Nc1cccc2[nH]c(=O)c3ccccc3c12,i,nt,0%,nt,28µM*,5%
CC1CCN(C(=O)CSc2c3c(nc4ccc(Cl)cc24)CCCC3)CC1,i,nt,?,i,-1%,nt
CCOC(=O)C1Cn2c(nc3c(c2=O)C2(CCCC2)Cc2ccccc2-3)S1 (stereo not given),i,-1%,-4%,i,28µM*,-8%
N#Cc1c(N)[nH]c2ccc(Sc3ccccc3)cc12,i,nt,22µM*,nt,1%,-29%
O=C(NC(=S)NNC(=O)c1ccco1)c1ccccc1,?,2%,?,i,0%,13µM*
CNC(=O)c1cc(C)c(-c2ccccc2)s1,i,-2%,18%,?,32µM*,-19%
CC(C)OCCCn1c(=N)c(C(N)=S)cc2c(=O)n3ccccc3nc21,i,-2%,?,i,14µM*,1%
COc1ccc(CN(C(=O)Nc2cc(C)ccc2C)C2CCN(C(C)=O)CC2)cc1,i,nt,2%,i,-1%,nt
COc1ccc(C)cc1NC(=O)Cn1c(=O)n(Cc2nc(C)no2)c(=O)c2ccccc21,i,nt,-24%,i,-12%,nt
Nc1ccccc1SCC(O)Cn1ccc2ccccc21 (stereo not given),i,-1%,18µM*,i,0%,?
SMILES,Abeta rescue,Mm-Cpn inhibitor,TDP43 rescue,FUS suppressor,ClpP mod,aSyn rescue
CN(C)CCNC(=O)c1ccc(Cn2c(=O)c3cccn3c3cccnc32)cc1,i,nt,8%,i,4%,nt
CCOC(=O)N1CCN(C(=O)C2CCN(S(=O)(=O)c3cc(Cl)ccc3Cl)CC2)CC1,i,1%,11µM*,?,1%,15%
CCN1C(=O)C(Cc2nc3ccccc3c(=O)n2-c2ccc(OC)cc2)c2cc(C)ccc21 (stereo not given),i,nt,8%,?,-4%,nt
CCOc1ccc(NS(=O)(=O)c2ccc3[nH]cc(C(=O)NC4CCCC4)c(=O)c3c2)cc1,i,nt,0%,i,-14%,nt
O=C(NC1CCCCC1)[C@@H]1CC=C[C@@H]2CCN(Cc3ccc(Cl)c(Cl)c3)C(=O)[C@@H]21,nt,nt,nt,nt,-4%,nt
COCCn1c(=O)[nH]c2cc(C(=O)NCc3ccccc3)ccc2c1=O,i,-3%,-1%,i,14µM*,1%
CCOc1ccc(-c2nc(C#N)c(NC3CC3)o2)cc1,i,0%,9%,i,7.1µM*,0%
O=C(Nc1nccs1)c1ccccc1N=Cc1ccccc1,i,0%,21%,i,28µM*,4%
Cc1ccccc1CN1[C@H]2CCCC[C@@H]2OCCS1(=O)=O,nt,nt,nt,nt,-3%,nt
COc1ccc(C(=O)/C=C2/C(=O)Nc3ccccc32)cc1,i,-1%,2.8µM*,i,-2%,-53%
Nc1ccc(CNC(=O)OCC2c3ccccc3-c3ccccc32)cc1,i,nt,14µM*,?,-3%,8%
COc1ccc2c(c1)-c1c(ssc1=S)C(C)(C)N2,i,-3%,18µM*,i,0%,2%
O=c1cc(-c2ccccc2)n(S(=O)(=O)c2ccc3ccccc3c2)o1,i,nt,?,i,-3%,20µM*
CCOC(=O)N1CCN(C(=O)c2ccc3nc4ccc(Cl)cc4c(=O)n3c2)CC1,i,4%,-4%,i,14µM*,0%
OC(c1ccc(F)c(F)c1)c1nc(-c2ccccc2)cs1 (stereo not given),i,nt,14µM*,i,-2%,0%
COc1ccc2oc(C(=O)OC(C)C(=O)N3CCC(C)CC3)c(C)c2c1 (stereo not given),i,-4%,4%,nt,25µM*,4%
